Inconclusive results are not listed. The source made the active and inactive calls. Unless noted, calls come from the whole dose curve; as a rule, active = well fitted curve in the direction sought with a large enough effect; inconclusive = small, poorly fitted or top-dose-only effect, or another doubt; inactive = no such curve, though single readings can be large; an effect the other way counts as inactive or inconclusive.
Key:
[1] = Cell Viability - HUV-EC-C (AID 542);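 note: cells exposed to compound for 40 hours; nearly all actives have a fitted effect of over 35% in size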
Method in brief: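 Cells were seeded at 1000 per well and incubated 5 hr at 37 °C before compound addition. After 40 hr at 37 °C, CellTiter-Glo reagent was added for 20 min and luminescence read. AC50 values came from Hill-equation modelling.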

[2] = Cell Viability - Mesenchymal (AID 546); conditions: mesenchymal cells viability, qHTS; activity change, negative = cytotoxicity: at 91.7 µM (top of the series);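 note: cells exposed to compound for 40 hours before reading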
Method in brief: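 CellTiter-Glo luminescence (intracellular ATP, 20 min room temperature) after 40 hr compound exposure at 37 °C of 1000 glomerulus-derived human kidney mesenchymal cells/well; AC50 values obtained by fitting qHTS concentration-response data to the Hill equation.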

[3] = MultiTox-Fluor Cytotoxicity Assay - LYMP1-001 - Live Cells (AID 947)
[4] = MultiTox-Fluor Cytotoxicity Assay - LYMP1-003 - Dead Cells (AID 961); note: nearly all actives have a fitted effect of over 70% in size
Method in brief: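 Dead-cell protease release, detected as bis-AAF-R110 fluorescence at 485/520 nm, was measured in LYMP1-003 cells after 16 h compound treatment at 37 C. AC50 values came from Hill-modeled qHTS curves normalized to DMSO (0%) and 15 uM tetraoctylammonium bromide (100%).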

[5] = Cell Viability - LYMP1-003 - Assay at 40 hr (AID 964); note: nearly all actives have a fitted effect of over 60% in size
Method in brief: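 Luminescent ATP signal (CellTiter-Glo) served as the viability read-out after 40 hr compound treatment of human lymphoblastoid LYMP1-003 cells at 37 C. Decreases in ATP were fitted with the Hill equation to give AC50.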

[6] = Cell Viability - LYMP2-004 (AID 966); note: nearly all actives have a fitted effect of over 65% in size
Method in brief: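 qHTS cytotoxicity: human lymphoblastoid line, 24 hr compound treatment, 37 C, complete medium. Viability read as cellular ATP via luciferase luminescence; tetraoctylammonium bromide served as positive control.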

[7] = Cell Viability - LYMP2-011 (AID 969); note: nearly all actives have a fitted effect of over 60% in size
Method in brief: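 In this qHTS cytotoxicity format, compounds are tested across concentrations on human lymphoblastoid cells in complete medium for 24 hours at 37 C. Viability is taken as cellular ATP measured by luciferase luminescence.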

[8] = Cell Viability - LYMP2-013 (AID 970); note: nearly all actives have a fitted effect of over 55% in size
Method in brief: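 Cytotoxicity is scored as a concentration-dependent drop in intracellular ATP in human lymphoblastoid cells after 24 hr compound exposure at 37 C. ATP is quantified by luciferase luminescence, and AC50 values come from Hill-equation modeling.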

[9] = Cell Viability - LYMP2-015 (AID 971); note: nearly all actives have a fitted effect of over 55% in size
Method in brief: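 Cells are seeded at 2500 per well and incubated 5 hr at 37 C. Compounds are added across a concentration series for 24 hr at 37 C. CellTiter-Glo is added, and luminescence is read after 30 min at room temperature.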

[10] = Cell Viability - LYMP2-017 (AID 972); note: nearly all actives have a fitted effect of over 55% in size
Method in brief: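 Cytotoxicity is scored as a concentration-dependent drop in cellular ATP in a human lymphoblastoid line after 24 hr treatment at 37 C. Values are AC50s from Hill-equation modelling.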

[11] = Cell Viability - LYMP2-019 (AID 973); note: nearly all actives have a fitted effect of over 55% in size
Method in brief: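 Cytotoxicity is scored as a concentration-dependent drop in cellular ATP after cells (2500/well) receive compound for 24 hr at 37 C. Tetraoctylammonium bromide serves as positive control.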

[12] = Cell Viability - LYMP2-023 (AID 975); note: nearly all actives have a fitted effect of over 55% in size
Method in brief: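 Steps: seed 2500 human lymphoblastoid cells per well, incubate 5 hr at 37 C, add compound for 24 hr at 37 C, add CellTiter-Glo, hold 30 min at room temperature, read luminescence. AC50 derived by Hill modelling.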

[13] = Cell Viability - LYMP2-025 (AID 976)
Method in brief: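 Acute cytotoxicity is scored as a concentration-dependent fall in intracellular ATP, measured by luciferase luminescence, in human lymphoblastoid LYMP2-025 cells exposed to compound for 24 hours at 37 C. AC50 values come from standard Hill fits.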

[14] = Cell Viability - LYMP2-006 (AID 978); note: nearly all actives have a fitted effect of over 60% in size
Method in brief: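 Human lymphoblastoid cells, 2500 per well, were preincubated 5 hr at 37 C, then exposed to compounds for 24 hr at 37 C in complete medium. Viability was read as intracellular ATP by CellTiter-Glo luminescence; AC50 from Hill-equation fits of qHTS concentration-response data.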

[15] = Cell Viability - LYMP2-010 (AID 981); note: nearly all actives have a fitted effect of over 55% in size
Method in brief: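 Steps: seed 2500 LYMP2-010 cells per well; incubate 5 hr at 37 C; add compound; incubate 24 hr at 37 C; add CellTiter-Glo, wait 30 min at room temperature; read luminescence. Concentration-response fitted to Hill equation for AC50.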

[16] = Cell Viability - LYMP2-014 (AID 983); note: nearly all actives have a fitted effect of over 50% in size
Method in brief: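 Cells are plated at 2500/well and left 5 hr at 37 C. Compounds are added across a concentration range and incubated 24 hr at 37 C in complete medium. CellTiter-Glo is added, and luminescence is read after 30 min at room temperature.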

[17] = Cell Viability - LYMP1-002 - Assay at 40 hr (AID 994); note: nearly all actives have a fitted effect of over 60% in size
Method in brief: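 Cells are plated at 2500 per well and rested 5 hr at 37 C. Compounds are added and incubated 40 hr at 37 C. CellTiter-Glo reagent is added for 30 min at room temperature before luminescence is read.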

[18] = biological target: Voltage-gated inwardly rectifying potassium channel KCNH2 (Homo sapiens) (UniProt Q12809); test: qHTS Assay for Small Molecule Inhibitors of the Human hERG Channel Activity (AID 588834);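 note: lower thallium flux fluorescence means stronger hERG block; nearly all actives have a fitted effect of over 50% in size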
Method in brief: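 In hERG-transduced U2OS cells, dye-loaded for 1 hr at room temperature in dark, test compounds incubated 10 min at 37 °C before thallium stimulation. AC50 values derived by Hill modelling of concentration-response.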

[19] = qHTS assay for small molecule disruptors of the mitochondrial membrane potential - 5 hr assay (AID 651755; calls by dose curve; note: nearly all actives have a fitted effect of over 40% in size)
Method in brief: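 Membrane-potential dye readout: red aggregate (540 ex/590 em) versus green monomer (490 ex/535 em) fluorescence after 30 min dye loading, following 5 hr compound exposure at 37C of overnight-plated HepG2 cells.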

Measured: Potency
Potency is the fitted concentration of half-maximal effect.

Chain of Voltage-gated inwardly rectifying potassium channel KCNH2 (Homo sapiens) (Q12809 whole entry, looked up): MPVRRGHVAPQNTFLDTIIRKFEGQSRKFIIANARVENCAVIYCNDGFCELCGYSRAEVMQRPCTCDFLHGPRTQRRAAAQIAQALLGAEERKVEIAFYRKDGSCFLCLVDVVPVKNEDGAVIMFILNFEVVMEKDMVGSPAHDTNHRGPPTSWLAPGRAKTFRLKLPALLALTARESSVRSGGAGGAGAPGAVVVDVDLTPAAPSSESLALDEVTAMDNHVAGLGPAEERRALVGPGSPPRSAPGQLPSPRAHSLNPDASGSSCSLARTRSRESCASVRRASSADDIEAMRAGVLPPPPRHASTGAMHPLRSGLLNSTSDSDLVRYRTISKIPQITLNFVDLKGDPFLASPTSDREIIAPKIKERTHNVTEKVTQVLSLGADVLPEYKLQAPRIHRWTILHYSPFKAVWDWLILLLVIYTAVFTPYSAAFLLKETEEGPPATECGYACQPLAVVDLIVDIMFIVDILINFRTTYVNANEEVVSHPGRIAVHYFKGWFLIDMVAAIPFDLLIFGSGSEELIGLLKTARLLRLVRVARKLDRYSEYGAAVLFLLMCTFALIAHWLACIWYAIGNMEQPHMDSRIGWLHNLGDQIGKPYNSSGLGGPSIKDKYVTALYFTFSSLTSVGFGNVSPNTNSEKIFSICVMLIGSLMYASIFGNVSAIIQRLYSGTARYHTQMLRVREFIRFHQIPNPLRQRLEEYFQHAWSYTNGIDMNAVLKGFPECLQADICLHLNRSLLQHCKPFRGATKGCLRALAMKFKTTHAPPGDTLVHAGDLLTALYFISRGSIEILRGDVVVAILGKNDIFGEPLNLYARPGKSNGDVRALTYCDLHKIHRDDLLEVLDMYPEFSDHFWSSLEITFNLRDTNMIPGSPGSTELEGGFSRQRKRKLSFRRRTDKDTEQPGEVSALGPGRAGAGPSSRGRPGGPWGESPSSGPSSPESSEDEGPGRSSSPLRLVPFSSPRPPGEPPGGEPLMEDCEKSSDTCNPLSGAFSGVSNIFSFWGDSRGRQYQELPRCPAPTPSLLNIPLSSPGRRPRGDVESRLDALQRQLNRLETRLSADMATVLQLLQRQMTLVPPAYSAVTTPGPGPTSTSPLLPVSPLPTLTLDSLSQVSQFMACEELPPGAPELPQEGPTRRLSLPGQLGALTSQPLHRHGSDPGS

CN(C)c1ccc(C2(c3ccc(N(C)C)cc3)OC(=O)c3cc(N(C)C)ccc32)cc1
inactive: [1] | [2] | [3] | [4] | [5] | [6] | [7] | [8] | [9] | [10] | [11] | [12] | [13] | [14] | [15] | [16] | [17]

O=C1OC2(c3cc(Br)c(O)c(Br)c3Oc3c2cc(Br)c(O)c3Br)c2c(Cl)c(Cl)c(Cl)c(Cl)c21
inactive: [5] | [7] | [10] | [12] | [14] | [15] | [16] | [17]
active: [18] 3.98 µM

O=Cc1ccc(Cl)c(Cl)c1
inactive: [1] | [2] | [3] | [4] | [5] | [6] | [7] | [8] | [9] | [10] | [11] | [12] | [13] | [14] | [15] | [16] | [17] | [18] | [19]

CCC(C)Nc1ccc(NC(C)CC)cc1 (centres undefined)
active: [1] 10 µM | [2] 12.6 µM | [3] 12.6 µM | [4] 12.6 µM | [5] 10 µM | [6] 6.31 µM | [7] 6.31 µM | [8] 6.31 µM | [9] 3.98 µM | [10] 3.98 µM | [11] 5.01 µM | [12] 6.31 µM | [13] 7.94 µM | [14] 5.01 µM | [15] 3.16 µM | [16] 5.01 µM | [17] 15.8 µM | [18] 14.1 µM | [19] 59.6 µM

C/C=C1\C(=O)C[C@H]2[C@@H]3CCC4=CC(=O)CC[C@]4(C)[C@H]3CC[C@]12C
active: [18] 35.5 µM
inactive: [2] | [3] | [9] | [12] | [13] | [19]

Oc1ccc2cc(SSc3ccc4cc(O)ccc4c3)ccc2c1
active: [5] 50.1 µM | [8] 50.1 µM | [10] 50.1 µM | [14] 50.1 µM | [15] 39.8 µM | [17] 39.8 µM | [18] 44.7 µM | [19] 42.2 µM
inactive: [13]

O=[N+]([O-])c1cc([N+](=O)[O-])c2ccc(S(=O)(=O)O)cc2c1O
inactive: [1] | [2] | [4] | [5] | [6] | [7] | [8] | [9] | [10] | [11] | [12] | [13] | [14] | [15] | [16] | [17] | [19]

Cc1cc(O)c(C(C)(C)C)cc1Sc1cc(C(C)(C)C)c(O)cc1C
active: [1] 39.8 µM | [2] 15.8 µM | [3] 31.6 µM | [4] 31.6 µM | [5] 39.8 µM | [6] 31.6 µM | [7] 39.8 µM | [8] 31.6 µM | [9] 39.8 µM | [10] 50.1 µM | [11] 39.8 µM | [12] 50.1 µM | [13] 39.8 µM | [14] 31.6 µM | [15] 31.6 µM | [16] 39.8 µM | [17] 39.8 µM | [18] 39.8 µM | [19] 16.8 µM

O=C1OC(O)C(C(Cl)Cl)=C1Cl (centres undefined)
active: [4] 63.1 µM | [6] 12.6 µM | [7] 25.1 µM | [8] 25.1 µM | [9] 25.1 µM | [10] 25.1 µM | [11] 25.1 µM | [12] 20 µM | [13] 31.6 µM | [14] 25.1 µM | [15] 15.8 µM | [16] 25.1 µM
inactive: [1] | [3] | [18] | [19]

O=C=Nc1ccc(Cc2ccc(N=C=O)cc2)cc1
inactive: [1] | [2] | [3] | [4] | [5] | [6] | [7] | [8] | [9] | [10] | [11] | [12] | [13] | [14] | [15] | [16] | [17] | [19]

CC(=O)Nc1ccc(C(=O)CCl)cc1
inactive: [19]
active: [1] 50.1 µM | [2] 12.6 µM | [3] 20 µM | [4] 25.1 µM | [5] 39.8 µM | [6] 3.98 µM | [7] 6.31 µM | [8] 6.31 µM | [9] 5.01 µM | [10] 5.01 µM | [11] 5.01 µM | [12] 7.94 µM | [13] 10 µM | [14] 10 µM | [15] 3.98 µM | [16] 7.94 µM | [17] 39.8 µM

Nc1ccc2cc3ccccc3cc2c1
inactive: [1] | [2] | [3] | [4] | [5] | [6] | [7] | [8] | [9] | [10] | [11] | [12] | [13] | [14] | [15] | [16] | [17]
active: [18] 5.01 µM | [19] 3.76 µM

c1cc(OCC2CO2)cc(OCC2CO2)c1 (centres undefined)
inactive: [5] | [18] | [19]

C=C(C)c1ccccc1
inactive: [1] | [2] | [3] | [4] | [5] | [6] | [7] | [8] | [9] | [10] | [11] | [12] | [13] | [14] | [15] | [16] | [17] | [18] | [19]

Reference: PubChem BioAssay (NCATS)
